Shown are actives, neighbours in structure and some others; about 4.8% of the full set was active somewhere.
SMARCA2 activ = increases SMARCA2 function in MMTV reporter cells; AID 652017; MG213 cells, MMTV-luciferase reporter, dexamethasone, overnight; activation, % at 9.1 µM; 370,000 compounds, 1% hits; in the data active = activation above about 7.8%;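 also: 0% = vehicle wells and 100% = reference activator wells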
DAX1 inh-1 = inhibitors of DAX1 repression of SF-1 activated StAR promoter; 370,000 compounds, 1.1% hits; AID 652010; HEK293T StAR-luciferase reporter, SF-1/DAX-1 repression relief; inhibition, % at 6.8 µM;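 active = inhibition above the mean over all tested compounds plus 3 SD, cut at about 3.6% in these data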;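 also: 0% = DAX-1 cells with DMSO and 100% = cells lacking DAX-1 with DMSO; higher inhibition means more luminescence from relief of DAX-1 repression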
hgDAF12 agonist = activates the H. glycines DAF-12 receptor ligand-binding domain | activation, % at 6.8 µM | 370,000 compounds, 1.8% hits | HEK293 GAL4-hgDAF12 UAS-luciferase reporter, agonist luminescence; normalized to butyrate control | AID 687014;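 active = activation above a cutoff set at the mean of all screened compounds plus 3 SD, cut at about 10% in these data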;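 also: 0% = DMSO wells and 100% = sodium butyrate wells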
DAX1 inh-2 = inhibitors of human orphan nuclear receptor DAX1 (NR0B1) | P51843 | HEK293 Gal4-DAX1 luciferase reporter, luminescence | inhibition, % at 6.75 µM | 340,000 compounds, 0.99% hits;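 active = inhibition above the mean over all tested compounds plus 3 SD, cut at about 4.2% in these data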;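 also: 0% = DAX1-transfected cells with DMSO and 100% = empty-vector control cells with DMSO; inhibition shows as a rise in luminescence from relieved DAX1 repression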
Target sequence (P51843 207-470 limits assumed): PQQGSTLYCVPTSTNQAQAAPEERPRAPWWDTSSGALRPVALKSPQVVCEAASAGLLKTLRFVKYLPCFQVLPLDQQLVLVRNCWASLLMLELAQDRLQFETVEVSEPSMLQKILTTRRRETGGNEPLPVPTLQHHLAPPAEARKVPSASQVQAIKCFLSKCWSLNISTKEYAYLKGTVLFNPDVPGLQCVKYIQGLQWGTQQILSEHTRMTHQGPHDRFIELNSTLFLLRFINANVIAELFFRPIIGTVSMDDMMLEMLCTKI
ssDAF12 agonist = activators of S. stercoralis DAF-12 nuclear receptor; HEK293 ssDAF-12/GRIP1 lit1-tk-luc reporter, luminescence; % of 3 µM dafachronic acid response; activation, % at 6.8 µM; 370,000 compounds, 1% hits; AID 652126;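 active = activation above the mean over all tested compounds plus 3 SD, cut at about 0.9% in these data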;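 also: 0% = DMSO-only wells and 100% = 3 µM delta7-dafachronic acid wells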
hcDAF-12 act = activates DAF-12 receptor from parasite H. contortus. 370,000 compounds, 1.4% hits. AID 652067. HEK293 hcDAF-12 lit1-tk-luc reporter, luminescence; 0% DMSO, 100% Δ7-dafachronic acid. activation, % at 6.8 µM;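 active = activation above the mean of all tested compounds plus 3 SD, cut at about 5.5% in these data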;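 also: 100% = response to 3 µM Δ7-dafachronic acid high control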
Starred values were filed as active, the others as inactive; . = no result given.

SMILES	SMARCA2 activ	DAX1 inh-1	hgDAF12 agonist	DAX1 inh-2	ssDAF12 agonist	hcDAF-12 act
COc1ccc(NC(=O)c2cc(C3CCCCN3S(=O)(=O)Cc3ccccc3)on2)cn1 (configuration not stated)	0.9	2.8	11.2*	.	-1.0	0.9
Cc1csc(N/N=C/c2c(F)cccc2Cl)n1	-0.5	-0.1	2.2	0.7	-0.1	6.5*
CC(=O)Nc1ccc2c(c1)nc1n2CCSC1	2.1	-0.1	0.5	-0.3	-1.5	-2.0
O=C1OC(Nc2ccc3c(c2)OCO3)c2ccccc21 (configuration not stated)	-3.6	0.1	-3.7	-0.6	-0.7	-1.2
CC(C)CNS(=O)(=O)c1ccc(CCC(=O)N2CCCC2)cc1	-3.0	-0.1	-0.7	-1.5	-1.1	-0.7
COc1ccc(O)c(C(=O)c2cnc3nc4ccccc4n3c2)c1	0.5	0.2	1.8	1.5	0.0	6.1*
CCCCOc1ccc(-c2[nH]ncc2C=O)cc1	1.4	1.1	12.9*	5.1*	0.1	3.6
COc1ccc2nc(NC(=O)c3cccc(N4C(=O)CCC4=O)c3)sc2c1	0.0	-0.5	0.2	-1.3	-0.9	2.1
COC(=O)c1ccc(N2CCN(CC(=O)c3ccc(C)cc3)CC2)c([N+](=O)[O-])c1	-0.2	-0.2	3.6	1.1	-0.2	6.0*
Cc1nn(-c2ccccc2)c(C)c1C(=O)NCCc1ccccc1	8.0*	1.3	6.9	1.6	-0.2	2.8
COc1cc(C(=O)N/C(=C\c2cn(C)c3ccccc23)C(=O)NCCCO)cc(OC)c1OC	-1.6	-0.5	-1.6	4.7*	-1.6	-1.2
CCc1ccc(Oc2cc(C)nc(N)n2)cc1	-1.5	2.2	10.7*	1.1	-0.4	2.1
O=C(NC(Cc1c[nH]c2ccccc12)C(=O)N/N=C/c1cccc2ccccc12)c1cccs1 (configuration not stated)	-5.9	-0.8	0.5	-0.3	-0.9	-2.3
Cc1c(NC(=S)N/N=C\c2ccccc2O)c(=O)n(-c2ccccc2)n1C	-4.1	-0.4	1.0	0.4	-1.5	-1.0
Cc1cc(NC(=O)c2cc(-c3ccncc3)nc3ccccc23)ccc1Br	-0.9	-1.8	-1.0	-0.1	-1.1	-1.1
OC(Cn1cncn1)(Cn1cncn1)c1ccc(F)cc1F	-3.0	-1.2	-1.9	0.6	0.7	-0.1
Cc1ccsc1/C=C(\C#N)C(=O)NCCCN1CCOCC1	-1.7	-0.3	-0.1	3.1	-1.9	0.5
COc1ccc(CN2C(=O)c3ccccc3C2c2nnnn2C(C)C)cc1OC (configuration not stated)	7.8*	2.9	2.4	.	-0.2	3.7
Cc1ccc(CN2CCCCC(NC(=O)c3ccc(F)c(F)c3)C2=O)cc1 (configuration not stated)	-3.8	-1.6	-5.0	.	-1.3	-3.2
COc1ccc(-c2csc(NC(=O)c3ccoc3C)n2)cc1	3.1	1.7	10.7*	1.9	-1.5	1.1
CC1CC(C)CN(C(=O)c2ccc3ccccc3c2)C1 (configuration not stated)	1.7	-1.3	-0.9	-0.8	-1.4	-0.5
COc1cc(NC(=S)NCc2ccco2)cc(OC)c1	0.0	-0.2	-2.1	0.5	-1.5	-0.5
Nc1nc(Cn2nnc(-c3ccccc3F)n2)nc(N2CCOCC2)n1	0.7	-0.3	-1.8	1.5	-1.1	0.1
O=C(NCc1ccc2c(c1)OCO2)c1ccc(CS(=O)(=O)Cc2cccc(Cl)c2)o1	-4.8	-1.4	-4.7	-1.4	-1.4	-3.3
Cc1n[nH]c(C)c1CCC(=O)N/N=C/c1c(C)[nH]c2ccccc12	-2.3	-0.4	1.0	6.2*	-0.9	4.2
SMILES	SMARCA2 activ	DAX1 inh-1	hgDAF12 agonist	DAX1 inh-2	ssDAF12 agonist	hcDAF-12 act
CNc1nnc(-c2ccc(OC)cc2)s1	3.5	1.6	10.7*	5.3*	-1.1	1.8
C#CCOC(=O)C[N+](C)(C)C/C=C/c1ccccc1	0.1	0.3	-0.7	0.9	-1.0	-0.4
O=C(O)/C=C/C(=O)Nc1ccc(-n2nccc2C(F)(F)F)cc1	-1.2	-0.1	2.1	4.2*	-1.2	0.6
CC(C)[C@H](NC(=O)c1ccc(Cl)c([N+](=O)[O-])c1)C(=O)NCc1ccc(F)cc1	-2.4	0.3	2.3	4.6*	-0.9	0.7
Cc1ccc(N/N=C(\C#N)C(N)=S)cc1C	-5.0	0.4	4.9	1.5	-1.9	3.0
C=CCC(NCc1ccccc1)c1ccc(Cl)cc1 (configuration not stated)	-1.5	0.7	-2.1	0.3	-0.9	-0.9
COc1cc(C)ccc1OCC(=O)Nc1nnc(C2CC2)s1	0.5	-0.3	2.2	0.2	-0.4	-0.1
CCOc1ccc(CCN2C(=S)N([C@@H](Cc3ccccc3)CN3CCC[C@@H]3CN3C(=S)NC[C@@H]3CC(C)C)C[C@@H]2Cc2ccccc2)cc1	2.9	-0.3	-0.2	.	-1.5	-0.5
O=[N+]([O-])c1cccc(N=Cc2sc3ccccc3c2O)c1	1.5	0.5	1.2	.	-0.9	1.4
O=C(N/N=C/c1cc2c(cc1Br)OCO2)c1c[nH]c2ccccc12	-0.8	0.8	10.5*	5.4*	0.2	4.1
Cc1csc(NC(=O)c2cc(C)oc2C)n1	5.0	0.6	8.8	0.8	0.9*	-0.2
Cc1cc(C)cc(NC(=O)COC(=O)c2n[nH]c3ccccc23)c1	0.6	0.3	12.0*	0.9	-0.9	1.4
O=C(c1cccc([N+](=O)[O-])c1)N1CCOCC1	-2.8	0.6	-4.8	2.3	-1.6	2.6
COc1cccc(CSc2nnc(-c3ccco3)n2C)c1	0.5	-0.1	1.1	5.2*	-0.8	0.7
O=C(OCc1nc2ccccc2s1)c1ccc(Br)s1	5.0	0.0	5.0	2.0	1.1*	2.7
CN(C)CCCN=c1cc(-c2ccccc2)oc2ccc(Cl)cc12	6.3	4.4*	9.9	6.3*	-0.3	5.2
COc1cc(OC)c(NC(=S)NCc2ccc(F)cc2)cc1Cl	-3.7	-0.3	-3.1	4.3*	-1.9	-2.2
Cc1ccc(S(=O)(=O)NCC(=O)OC(C)C(=O)NCc2ccc3c(c2)OCO3)cc1 (configuration not stated)	-2.5	-0.9	-0.4	-1.8	-0.9	-0.5
COc1ccccc1NC(=O)CCC(=O)N/N=C(/C)c1ccc(C)cc1	-1.4	-0.1	-1.1	8.4*	-0.8	0.7
CC(CN1CCN(Cc2ccccc2)CC1)c1ccccc1 (configuration not stated)	0.3	-0.5	1.1	0.6	-1.2	-0.5
NS(=O)(=O)c1ccc(Nc2nc(-c3ccc(F)cc3)cs2)cc1	-2.4	-1.1	1.4	.	-2.0	-1.8
O=C(Nc1ccc2[nH]ncc2c1)c1ccccc1Cl	2.7	1.2	13.2*	-1.4	-1.0	1.0
Cc1ccc(OCC(=O)Nc2ccccc2F)cc1	-1.8	1.6	12.8*	6.1*	0.1	4.3
COc1ccc(-c2sc3ccccc3c2-c2ccc(O)cc2)cc1	1.1	-0.8	0.4	-1.0	-1.5	-1.3

Source: PubChem BioAssay
